Bioassay records deposited in PubChem by National Center for Advancing Translational Sciences (NCATS).
Shown are actives, neighbours in structure and some others; about 3.6% of the full set was active somewhere.
LDHA block: inhibitors of human lactate dehydrogenase A. P00338. purified LDHA, NADH/diaphorase-resazurin fluorescence; stronger effect = lower value. activity change, % (values are at about 110 or 230 µM). 0.15% of 480,000 active. AID 1347041; in the data active means activity change below about -30%;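 further: plate controls were DMSO wells for no effect and wells without enzyme for full effect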
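LDH5 2 nM; NADH 0.06 mM, pyruvate 0.2 mM; 200 mM Tris pH 7.4, EDTA, Tween-20; 5 min RT. Detection: diaphorase 0.133 mg/mL + resazurin 37 µM, fluorescence ex540/em590 at 0 and 20 min; normalized to enzyme-free and DMSO wells.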
D1 ag: activates the human D1 dopamine receptor; 1% of 360,000 active; HEK293 T-REx D1 cells, calcium flux, agonist mode; activation, % at 2 µM; AID 504660; further: 0% is about no effect
Target sequence (P21728 whole entry, looked up): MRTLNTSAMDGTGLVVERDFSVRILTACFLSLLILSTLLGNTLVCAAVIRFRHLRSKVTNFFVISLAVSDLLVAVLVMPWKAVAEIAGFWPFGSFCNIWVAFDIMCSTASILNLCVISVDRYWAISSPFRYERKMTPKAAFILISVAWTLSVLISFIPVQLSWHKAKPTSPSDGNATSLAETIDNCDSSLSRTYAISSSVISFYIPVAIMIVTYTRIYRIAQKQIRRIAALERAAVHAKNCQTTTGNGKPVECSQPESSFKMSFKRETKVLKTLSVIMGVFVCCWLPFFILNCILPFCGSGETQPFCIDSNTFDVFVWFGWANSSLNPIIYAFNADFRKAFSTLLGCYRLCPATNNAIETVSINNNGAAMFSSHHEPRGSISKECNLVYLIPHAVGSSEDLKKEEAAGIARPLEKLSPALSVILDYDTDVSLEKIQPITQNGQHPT
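Inducible HEK293 T-REx D1 cells, force-coupled to calcium signalling, were plated at 4000 cells/well with tetracycline and held overnight at 30 C. After no-wash calcium dye loading, compound-evoked calcium rise over 180 s flagged agonists.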
TRHR PAM: TRH receptor (human) allosteric enhancement. 0.66% of 360,000 active. enhancement, % at 2 µM. P34981. AID 493056. TRHR cells, fluo-8 calcium fluorescence, EC20 TRH enhancement; in the data active means enhancement above about 30%; further: 0% is about no effect
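TRHR-expressing cells loaded with fluo-8 calcium dye were read kinetically (ex 480/em 530) during compound addition, then stimulated with an EC20 of TRH (10 nM final). Enhancement of the Gq-mediated intracellular calcium response was scored.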
D1 antagonist: human D1 dopamine receptor antagonism | P21728 | HEK293 TREx D1 cells, calcium flux, dopamine EC80; stronger effect = lower value | activity change, negative = inhibition, % at 10 µM | 3.2% of 360,000 active; in the data active means activity change below about -30%; further: on the % scale 0 is the no-effect control and ±100 the full control effect
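Compound effects on dopamine-evoked calcium signalling were measured in tetracycline-induced HEK293 Trex D1 cells. Dopamine at EC80 followed a 180 s compound pre-read, and fluorescence was tracked kinetically for 180 s more.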
D1 potentiator: potentiators of human D1 dopamine receptor | P21728 | HEK293 TREx D1 cells, calcium flux, dopamine EC20 potentiation | potentiation, % at 10 µM | 0.036% of 360,000 active; in the data active means potentiation above about 30%; further: 0% is about no effect
TRHR ag: activates the human TRH receptor | P34981 | TRHR cells, calcium flux fluo-8, FDSS agonist mode | activation, % at 2 µM | 0.18% of 360,000 active | AID 493084; further: 0% is about no effect
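Fluo-8-loaded TRHR cells; 10 s baseline, compound added, kinetic Ca2+ fluorescence read 1/s, agonist mode.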
Active calls of the source: *; · = no result given. Unless noted, no stated cut-off is given here; in the data, active means activation above about 30%; inactive means the rest.

SMILES | LDHA block | D1 ag | TRHR PAM | D1 antagonist | D1 potentiator | TRHR ag
Cc1ccc2c(CC(=O)N(Cc3ccc(Cl)cc3)Cc3ccco3)coc2c1 | -2 | 33* | 7 | -22 | -1 | -1
Cc1cc(C)n(-c2nc3nonc3nc2Nc2cccc(C)c2C)n1 | 1 | 2 | 9 | -32* | -1 | 0
CC(Sc1ncc(-c2ccc(Br)cc2)n1C)C(=O)NC(N)=O (stereo not drawn) | 3 | · | · | · | · | ·
CCCc1nnc2n1N=C(c1ccc(OC)c(OC)c1)CS2 | 0 | -1 | 34* | 8 | 6 | -1
Cc1nc(NC(=O)C2CC2)sc1C(=O)Nc1ccc(Br)cc1 | -5 | -1 | -9 | -1 | 3 | 0
Cc1ccc2c(C)c(C(=O)Nc3c(C)n(C)n(-c4ccccc4)c3=O)oc2c1C | -5 | 0 | 3 | -37* | -7 | -1
CCN(CC)S(=O)(=O)c1ccc(Cl)c(NC(=O)COc2ccc(OC)cc2)c1 | -3 | 8 | 3 | -31* | 1 | 1
CC(=O)c1ccc(N2CCN(S(=O)(=O)c3ccc4ccccc4c3)CC2)cc1 | 3 | 0 | -1 | -35* | 4 | 0
CC(=O)c1ccc(OCCCC(=O)N2CCN(S(=O)(=O)c3ccc(C)cc3C)CC2)cc1 | -9 | 8 | -8 | -31* | -10 | 0
O=C(O)CCc1ccc(-c2ccc(Br)cc2)n1NC(=O)c1ccc(O)cc1 | 0 | · | · | · | · | ·
Cc1nc(N2CCN(c3ccccn3)CC2)c2c(C)c(C(=O)Nc3ccccc3F)sc2n1 | -4 | 0 | -4 | -14 | -3 | 0
c1cncc(Nc2c3ccccc3nc3ccccc23)c1 | -2 | 3 | -11 | -31* | -15 | 0
COc1ccc(C(=O)NNC(=O)C2CCCO2)cc1 (stereo not drawn) | -3 | 0 | -2 | -31* | -3 | -1
O=C(Nc1ccc(F)cc1F)c1c(C(F)(F)F)ccnc1Oc1ccccc1 | -4 | 0 | -5 | -15 | -5 | 0
C=CCNCCCCOc1ccccc1-c1ccccc1 | -4 | 19 | 4 | -2 | -13 | 1
CCOC(=O)c1c(C)oc2nc(C)nc(NCCc3ccc(SC)cc3)c12 | 0 | 5 | 12 | -32* | -6 | 0
O=C(C1=C[C@H](c2csc3ccccc23)C[C@H](OCc2ccc(CO)cc2)O1)N1CCN(Cc2ccccc2)CC1 | 5 | 6 | -5 | -6 | -3 | 0
Nc1nc(-c2cccs2)c(CC(=O)O)s1 | -8 | -1 | 29 | -38* | 10 | 0
N#C/C(=C\c1ccc(-c2cccc(Br)c2)o1)c1nc2ccccc2[nH]1 | 12 | · | · | · | · | ·
CN(C)S(=O)(=O)c1cccc(CSCc2cccc(S(=O)(=O)N(C)C)c2)c1 | -4 | 23 | 1 | -36* | -8 | 2
CC(=O)NCCNC(=O)c1ccc2ccccc2n1 | -31* | · | · | · | · | ·
COc1ccc(S(=O)(=O)N2CCCOC2CNC(=O)C(=O)NCc2ccccc2F)cc1C (stereo not drawn) | 1 | 6 | -4 | -32* | -5 | 0
CCc1c(C)nc2nncn2c1NCc1ccc(Cl)cc1 | -2 | 5 | -5 | -2 | -3 | 3
COc1cccc(C(O)c2nccn2Cc2ccccc2)c1 (stereo not drawn) | 7 | · | · | · | · | ·
NC(=O)c1ccc(NC(=O)COC(=O)CCCc2c[nH]c3ccccc23)cc1 | -5 | 2 | -3 | -30* | -1 | 1
SMILES | LDHA block | D1 ag | TRHR PAM | D1 antagonist | D1 potentiator | TRHR ag
Fc1ccc(N2CCN(c3ncnc4nc[nH]c34)CC2)cc1 | 1 | 2 | 22 | -54* | -9 | 1
O=C1CC(c2ccsc2)c2ccc3ccccc3c2N1 (stereo not drawn) | -2 | 3 | 37* | 3 | 3 | 0
Cc1ccccc1COc1cccc(CNc2ccccc2)c1 | 35 | · | · | · | · | ·
Cc1ccsc1CCN1C(=O)N(c2ccc(F)cc2)C(=O)C1CC(=O)Nc1ccccc1 (stereo not drawn) | 0 | 4 | -8 | -30* | -4 | 0
CC(NC(=O)CNC(=O)c1ccc(N2CCCC2=O)cc1)c1ccc(Cl)c(Cl)c1 (stereo not drawn) | 3 | · | · | · | · | ·
Cc1cc(C)nc(NC(=O)c2c(-c3c(Cl)cccc3Cl)noc2C)n1 | -5 | -1 | 15 | 13 | -4 | 0
CCN1CCN(Cc2c(O)ccc3c2O/C(=C\C=C\c2ccccc2)C3=O)CC1 | -5 | -3 | 11 | -20 | -6 | 0
CCCc1c2c(nn1-c1cc(Cl)ccc1OC)CC(C)(C)CC2=O | -2 | · | · | · | · | ·
COc1ccc(N2CCN(C(CNC(=O)C(=O)NCCCN(C)C)c3cccnc3)CC2)cc1 (stereo not drawn) | 3 | 1 | -2 | -35* | -2 | 0
O=C(Nc1ccc2c(c1)OCCCO2)C(Sc1ccccc1)c1ccccc1 (stereo not drawn) | -1 | · | · | · | · | ·
COc1cc(C2C(C(C)=O)=C(O)C(=O)N2Cc2ccccc2)ccc1O (stereo not drawn) | 3 | 2 | 6 | -32* | -5 | 0
Cc1ccccc1NC(=O)c1nnn(-c2ccc3c(c2)OCCO3)c1N | -4 | 14 | 4 | -48* | -6 | 0
Cc1ccc(C(=O)NCc2nnnn2-c2ccc(C)c(C)c2)cc1 | -7 | -1 | 4 | -7 | -2 | -1
C#CC[N+](C)(C)CCN1C(=O)C2C3C=CC(C3)C2C1=O (stereo not drawn) | 0 | · | · | · | · | ·
CN1\C(=C/C=C/C=C/C=[N+](C)C)C(C)(C)c2ccccc21 | -1 | 324* | 47* | -20 | 6 | 142*
O=C(Nc1c(NCc2ccccc2)c2ccccc2oc1=O)c1ccco1 | -1 | · | · | · | · | ·
CCc1nnc(NC(=O)c2nn(Cc3ccccc3)c(=O)c3ccccc23)s1 | -10 | · | · | · | · | ·
C=C(C)COc1cc(Cl)ccc1C(N)=O | 14 | · | · | · | · | ·
Cc1ccc(C)c(S(=O)(=O)NCc2ccc(C(=O)N3CCCCCC3)cc2)c1 | 0 | 13 | -11 | -32* | -10 | 0
CNC(=O)C1CCC(Cn2c(=O)c3sccc3n(CC(=O)Nc3cccc(OC)c3)c2=O)CC1 (stereo not drawn) | 2 | · | · | · | · | ·
COc1ccc2cc(C(=O)/C=C/c3cc(OC)c(O)c(OC)c3)ccc2c1 | 12 | 25 | 1 | -13 | -5 | 14
Cc1ccc(C(=O)CSC2=C(C#N)C(c3ccco3)CC(=O)N2)c(C)c1 (stereo not drawn) | 2 | 63* | -1 | -58* | -6 | 9
O=C(CCCSc1ccc(Cl)cc1)Nc1ccccc1O | -1 | 33* | -3 | 3 | -9 | -1
Cc1cc(NC(=O)N2Cc3cccn3-c3ccccc32)ccc1Br | -5 | · | · | · | · | ·
